# Changes are numbered by the printed parent chain.
# Tests used:
# Experiment in all cases: PBM; 200 nM protein, PBS
# Conditions in all cases: dsDNA, one strand shown
# VENTX [1] = target: T1, VENTX (Homo sapiens, UniProt O95231 78-163, R121Q)
# T1 sequence: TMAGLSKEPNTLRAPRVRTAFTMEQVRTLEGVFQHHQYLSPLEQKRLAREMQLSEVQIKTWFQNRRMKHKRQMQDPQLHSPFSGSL
# VENTX [2] = target: T2, VENTX (Homo sapiens, UniProt O95231 78-163)
# T2 sequence: T1 sequence with Q44R
# VENTX [3] = target: T3, VENTX (Homo sapiens, UniProt O95231 78-163, Y115F)
# T3 sequence: T1 sequence with Y38F, Q44R
# HOXA2 [4] = target: HOXA2 (Homo sapiens, UniProt O43364 129-215, R185T)
# Sequence of HOXA2 (Homo sapiens, UniProt O43364 129-215, R185T) (O43364 129-215 R185T): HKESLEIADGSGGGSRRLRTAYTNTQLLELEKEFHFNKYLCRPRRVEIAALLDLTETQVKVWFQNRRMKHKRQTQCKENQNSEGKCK
# HOXA2 [5] = target: HOXA2 (Homo sapiens, UniProt O43364 129-215, R185K)
# Sequence of HOXA2 (Homo sapiens, UniProt O43364 129-215, R185K) (O43364 129-215 R185K): as the sequence (O43364 129-215 R185T) above, with T57K counted along it
# HOXA2 [6] = target: HOXA2 (Homo sapiens, UniProt O43364 129-215, Y150S)
# Sequence of HOXA2 (Homo sapiens, UniProt O43364 129-215, Y150S) (O43364 129-215 Y150S): as the sequence (O43364 129-215 R185T) above, with Y22S, T57R counted along it
# HOXA2 [7] = target: HOXA2 (Homo sapiens, UniProt O43364 129-215)
# Sequence of HOXA2 (Homo sapiens, UniProt O43364 129-215) (O43364 129-215): as the sequence (O43364 129-215 R185T) above, with T57R counted along it
# ALX3 [8] = target: ALX3 (Homo sapiens, UniProt O95076 139-225, N203Q)
# Sequence of ALX3 (Homo sapiens, UniProt O95076 139-225, N203Q) (O95076 139-225 N203Q): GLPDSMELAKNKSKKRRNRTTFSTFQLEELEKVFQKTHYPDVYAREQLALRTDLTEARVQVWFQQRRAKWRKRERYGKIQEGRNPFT
# ALX3 [9] = target: ALX3 (Homo sapiens, UniProt O95076 139-225)
# Sequence of ALX3 (Homo sapiens, UniProt O95076 139-225) (O95076 139-225): as the sequence (O95076 139-225 N203Q) above, with Q65N counted along it
# ALX3 [10] = target: ALX3 (Homo sapiens, UniProt O95076 139-225, L168Q)
# Sequence of ALX3 (Homo sapiens, UniProt O95076 139-225, L168Q) (O95076 139-225 L168Q): as the sequence (O95076 139-225 N203Q) above, with L30Q, Q65N counted along it
# ALX3 [11] = target: ALX3 (Homo sapiens, UniProt O95076 139-225, L168V)
# Sequence of ALX3 (Homo sapiens, UniProt O95076 139-225, L168V) (O95076 139-225 L168V): as the sequence (O95076 139-225 N203Q) above, with L30V, Q65N counted along it
# ALX3 [12] = target: ALX3 (Homo sapiens, UniProt O95076 139-225, N203S)
# Sequence of ALX3 (Homo sapiens, UniProt O95076 139-225, N203S) (O95076 139-225 N203S): as the sequence (O95076 139-225 N203Q) above, with Q65S counted along it
# VAX1 [13] = target: VAX1 (Homo sapiens, UniProt Q5SQQ9 86-172)
# Sequence of VAX1 (Homo sapiens, UniProt Q5SQQ9 86-172) (Q5SQQ9 86-172): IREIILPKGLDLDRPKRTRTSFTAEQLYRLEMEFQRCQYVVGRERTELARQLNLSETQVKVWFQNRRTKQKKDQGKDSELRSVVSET
# VAX1 [14] = target: VAX1 (Homo sapiens, UniProt Q5SQQ9 86-172, T142I)
# Sequence of VAX1 (Homo sapiens, UniProt Q5SQQ9 86-172, T142I) (Q5SQQ9 86-172 T142I): as the sequence (Q5SQQ9 86-172) above, with T57I counted along it
# VAX1 [15] = target: VAX1 (Homo sapiens, UniProt Q5SQQ9 86-172, K157R)
# Sequence of VAX1 (Homo sapiens, UniProt Q5SQQ9 86-172, K157R) (Q5SQQ9 86-172 K157R): as the sequence (Q5SQQ9 86-172) above, with K72R counted along it
# MSX2 [16] = target: MSX2 (Homo sapiens, UniProt P35548 130-214, R199I)
# Sequence of MSX2 (Homo sapiens, UniProt P35548 130-214, R199I) (P35548 130-214 R199I): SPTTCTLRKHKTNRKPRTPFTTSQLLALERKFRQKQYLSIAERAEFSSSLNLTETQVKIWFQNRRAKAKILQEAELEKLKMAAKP
# MSX2 [17] = target: MSX2 (Homo sapiens, UniProt P35548 130-214)
# Sequence of MSX2 (Homo sapiens, UniProt P35548 130-214) (P35548 130-214): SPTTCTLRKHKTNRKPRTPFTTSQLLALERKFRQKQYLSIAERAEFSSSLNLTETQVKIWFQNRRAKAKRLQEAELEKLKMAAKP
# MSX2 [18] = target: MSX2 (Homo sapiens, UniProt P35548 130-214, F161Y)
# Sequence of MSX2 (Homo sapiens, UniProt P35548 130-214, F161Y) (P35548 130-214 F161Y): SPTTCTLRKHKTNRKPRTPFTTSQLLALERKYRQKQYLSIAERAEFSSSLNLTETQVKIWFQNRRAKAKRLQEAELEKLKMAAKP
# HOXB6 [19] = target: HOXB6 (Homo sapiens, UniProt P17509 132-218, K202E)
# Sequence of HOXB6 (Homo sapiens, UniProt P17509 132-218, K202E) (P17509 132-218 K202E): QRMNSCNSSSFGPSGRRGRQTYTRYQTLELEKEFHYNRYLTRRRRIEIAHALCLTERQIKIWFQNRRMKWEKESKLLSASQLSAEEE
# HOXB6 [20] = target: HOXB6 (Homo sapiens, UniProt P17509 132-218)
# Sequence of HOXB6 (Homo sapiens, UniProt P17509 132-218) (P17509 132-218): as the sequence (P17509 132-218 K202E) above, with E71K counted along it
# ALX1 [21] = target: ALX1 (Homo sapiens, UniProt Q15699 118-204, L144V)
# Sequence of ALX1 (Homo sapiens, UniProt Q15699 118-204, L144V) (Q15699 118-204 L144V): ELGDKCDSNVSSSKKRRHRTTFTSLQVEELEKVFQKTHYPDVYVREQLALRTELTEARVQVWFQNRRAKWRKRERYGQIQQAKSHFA
# ALX1 [22] = target: ALX1 (Homo sapiens, UniProt Q15699 118-204, L144R)
# Sequence of ALX1 (Homo sapiens, UniProt Q15699 118-204, L144R) (Q15699 118-204 L144R): as the sequence (Q15699 118-204 L144V) above, with V27R counted along it
# ALX1 [23] = target: ALX1 (Homo sapiens, UniProt Q15699 118-204)
# Sequence of ALX1 (Homo sapiens, UniProt Q15699 118-204) (Q15699 118-204): as the sequence (Q15699 118-204 L144V) above, with V27L counted along it
sequence,measurement,setting,value
GGCGGCCC,binding signal,VENTX [1],"8.11 upbm affinity estimate (log intensity, higher = more binding, comparable within an allelic series)"
same,binding signal,VENTX [2],"8.22 upbm affinity estimate (log intensity, higher = more binding, comparable within an allelic series)"
same,binding signal,VENTX [3],"8.03 upbm affinity estimate (log intensity, higher = more binding, comparable within an allelic series)"
same,binding signal,HOXA2 [4],"7.21 upbm affinity estimate (log intensity, higher = more binding, comparable within an allelic series)"
same,binding signal,HOXA2 [5],"9.97 upbm affinity estimate (log intensity, higher = more binding, comparable within an allelic series)"
same,binding signal,HOXA2 [6],"10.3 upbm affinity estimate (log intensity, higher = more binding, comparable within an allelic series)"
same,binding signal,HOXA2 [7],"7.16 upbm affinity estimate (log intensity, higher = more binding, comparable within an allelic series)"
TTACATAA,binding signal,VENTX [1],"9.95 upbm affinity estimate (log intensity, higher = more binding, comparable within an allelic series)"
same,binding signal,VENTX [2],"10.4 upbm affinity estimate (log intensity, higher = more binding, comparable within an allelic series)"
same,binding signal,VENTX [3],"9.97 upbm affinity estimate (log intensity, higher = more binding, comparable within an allelic series)"
CCCGTCCG,binding signal,VENTX [1],"7.93 upbm affinity estimate (log intensity, higher = more binding, comparable within an allelic series)"
same,binding signal,VENTX [2],"7.94 upbm affinity estimate (log intensity, higher = more binding, comparable within an allelic series)"
same,binding signal,VENTX [3],"7.87 upbm affinity estimate (log intensity, higher = more binding, comparable within an allelic series)"
same,binding signal,ALX3 [8],"7.62 upbm affinity estimate (log intensity, higher = more binding, comparable within an allelic series)"
same,binding signal,ALX3 [9],"7.58 upbm affinity estimate (log intensity, higher = more binding, comparable within an allelic series)"
same,binding signal,ALX3 [10],"7.67 upbm affinity estimate (log intensity, higher = more binding, comparable within an allelic series)"
same,binding signal,ALX3 [11],"7.65 upbm affinity estimate (log intensity, higher = more binding, comparable within an allelic series)"
same,binding signal,ALX3 [12],"7.6 upbm affinity estimate (log intensity, higher = more binding, comparable within an allelic series)"
CGGCGTGC,binding signal,VENTX [1],"8.01 upbm affinity estimate (log intensity, higher = more binding, comparable within an allelic series)"
same,binding signal,VENTX [2],"7.84 upbm affinity estimate (log intensity, higher = more binding, comparable within an allelic series)"
same,binding signal,VENTX [3],"8.12 upbm affinity estimate (log intensity, higher = more binding, comparable within an allelic series)"
same,binding signal,ALX3 [8],"7.7 upbm affinity estimate (log intensity, higher = more binding, comparable within an allelic series)"
same,binding signal,ALX3 [9],"7.74 upbm affinity estimate (log intensity, higher = more binding, comparable within an allelic series)"
same,binding signal,VAX1 [13],"7.08 upbm affinity estimate (log intensity, higher = more binding, comparable within an allelic series)"
same,binding signal,ALX3 [10],"7.73 upbm affinity estimate (log intensity, higher = more binding, comparable within an allelic series)"
same,binding signal,ALX3 [11],"7.75 upbm affinity estimate (log intensity, higher = more binding, comparable within an allelic series)"
same,binding signal,VAX1 [14],"7.28 upbm affinity estimate (log intensity, higher = more binding, comparable within an allelic series)"
same,binding signal,ALX3 [12],"7.71 upbm affinity estimate (log intensity, higher = more binding, comparable within an allelic series)"
same,binding signal,VAX1 [15],"7.16 upbm affinity estimate (log intensity, higher = more binding, comparable within an allelic series)"
CCGCGGTC,binding signal,VENTX [1],"7.69 upbm affinity estimate (log intensity, higher = more binding, comparable within an allelic series)"
same,binding signal,VENTX [2],"7.87 upbm affinity estimate (log intensity, higher = more binding, comparable within an allelic series)"
same,binding signal,VENTX [3],"7.89 upbm affinity estimate (log intensity, higher = more binding, comparable within an allelic series)"
same,binding signal,MSX2 [16],"9.33 upbm affinity estimate (log intensity, higher = more binding, comparable within an allelic series)"
same,binding signal,MSX2 [17],"9.33 upbm affinity estimate (log intensity, higher = more binding, comparable within an allelic series)"
same,binding signal,MSX2 [18],"9.33 upbm affinity estimate (log intensity, higher = more binding, comparable within an allelic series)"
AAATTACC,binding signal,VENTX [1],"11.1 upbm affinity estimate (log intensity, higher = more binding, comparable within an allelic series)"
same,binding signal,VENTX [2],"11.5 upbm affinity estimate (log intensity, higher = more binding, comparable within an allelic series)"
same,binding signal,VENTX [3],"11 upbm affinity estimate (log intensity, higher = more binding, comparable within an allelic series)"
same,binding signal,HOXB6 [19],"9.94 upbm affinity estimate (log intensity, higher = more binding, comparable within an allelic series)"
same,binding signal,HOXB6 [20],"11.6 upbm affinity estimate (log intensity, higher = more binding, comparable within an allelic series)"
ATCGATAA,binding signal,VENTX [1],"10.3 upbm affinity estimate (log intensity, higher = more binding, comparable within an allelic series)"
same,binding signal,VENTX [2],"11 upbm affinity estimate (log intensity, higher = more binding, comparable within an allelic series)"
same,binding signal,VENTX [3],"10.2 upbm affinity estimate (log intensity, higher = more binding, comparable within an allelic series)"
CGTCCTCC,binding signal,VENTX [1],"8.1 upbm affinity estimate (log intensity, higher = more binding, comparable within an allelic series)"
same,binding signal,VENTX [2],"8.19 upbm affinity estimate (log intensity, higher = more binding, comparable within an allelic series)"
same,binding signal,VENTX [3],"8.16 upbm affinity estimate (log intensity, higher = more binding, comparable within an allelic series)"
same,binding signal,ALX1 [21],"6.55 upbm affinity estimate (log intensity, higher = more binding, comparable within an allelic series)"
same,binding signal,ALX1 [22],"6.64 upbm affinity estimate (log intensity, higher = more binding, comparable within an allelic series)"
same,binding signal,ALX1 [23],"6.6 upbm affinity estimate (log intensity, higher = more binding, comparable within an allelic series)"
GCCCCCCC,binding signal,VENTX [1],"8.24 upbm affinity estimate (log intensity, higher = more binding, comparable within an allelic series)"
same,binding signal,VENTX [2],"8.18 upbm affinity estimate (log intensity, higher = more binding, comparable within an allelic series)"
same,binding signal,VENTX [3],"8.34 upbm affinity estimate (log intensity, higher = more binding, comparable within an allelic series)"
same,binding signal,HOXA2 [4],"7.05 upbm affinity estimate (log intensity, higher = more binding, comparable within an allelic series)"
same,binding signal,HOXA2 [5],"9.94 upbm affinity estimate (log intensity, higher = more binding, comparable within an allelic series)"
same,binding signal,HOXA2 [6],"10.3 upbm affinity estimate (log intensity, higher = more binding, comparable within an allelic series)"
same,binding signal,HOXA2 [7],"7.28 upbm affinity estimate (log intensity, higher = more binding, comparable within an allelic series)"
